# Sampled rows, rich in hits. Any-hit rate of the full collection: about 7.2%.
# RE007 growth inh – less growth of the S. pombe RE007 Vpr strain. S. pombe RE007 Vpr strain, BacTiter-Glo ATP luminescence, 24 h. Potency, µM (doses to about 92.2 µM), inactives show top-dose activity change, negative = less growth, most hits filed as inhibitors. 360,000 tested, 0.21% active. AID 651644; active = well fitted falling curve with a large enough effect; inconclusive = small, poorly fitted or top-dose-only effect; inactive = no such curve, though single readings can be large or run the other way; also: nearly all actives have a fitted effect of over 50% in size
#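 Fission yeast RE007 carrying one integrated HIV-1 vpr copy, seeded at OD 0.01 in PMG+AL medium with 23 nL pinned compound. Grown 24 h at 30 degrees; viability read by BacTiter-Glo luminescence after 5 min.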
# HCV inhibitor – HCV inhibition | Huh7.5.1 HCVcc-Cre infection, luciferase reporter, 44 h | Potency, µM (highest dose often 41.8 µM), for inactives: top-dose activity change, negative = inhibition, usual class: inhibitors | 340,000 tested, 3.4% active
#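 Cells seeded at 1,000/well and cultured 4 h, then compounds added followed by HCVcc-Cre virus (~0.5 moi). After 44 h further culture, luciferase substrate was added, plates held 15 min at room temperature, and luminescence read for 15 sec.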
# Sm TGR block – inhibitors of Schistosoma mansoni thioredoxin glutathione reductase. Q962Y6. purified TGR, DTNB reduction, TNB absorbance 405 nm. Potency, µM (titrated, usually from 114 µM), without a hit: at the top dose activity change, negative = inhibition, most hits filed as inhibitors. 360,000 tested, 3% active. AID 485364; also: nearly all actives have a fitted effect of over 60% in size
#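 Kinetic colorimetric format: TGR-catalysed, NADPH-driven DTNB reduction monitored via TNB absorbance. Enzyme dispensed at 20 nM; compound exposure 15 min at room temperature before reaction start.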
# MARV entry inh – blocks Marburg virus binding to or entry into cells. Marburg virus pseudotyped entry inhibition, cell reporter. Potency, µM (series often up to 37.8 µM), without a hit: at the highest dose activity change, negative = inhibition, actives largely listed as inhibitors. AID 540276. 300,000 tested, 1.8% active; calls by dose curve; tested in HEK293 cells
# FMDV antiviral – foot and mouth disease virus antiviral activity. FMDV antiviral cell-based qHTS. Potency, µM (doses to about 57.9 µM), for the others: at the top dose activity change, negative = inhibition, actives largely listed as inhibitors. 410,000 tested, 1.2% active; calls by dose curve; tested in HEK293T cells; also: read-out not given here; nearly all actives have a fitted effect of over 45% in size
# LASV entry inh – inhibitors of Lassa virus binding or cell entry; Lassa virus pseudotype entry inhibition, cell reporter; Potency, µM (series often up to 37.9 µM), without a hit: top-dose activity change, negative = inhibition, hits mostly inhibitors; 300,000 tested, 1.2% active; calls by dose curve; tested in HEK293 cells; also: nearly all actives have a fitted effect of over 50% in size
# * hit, by the source's call; ? = inconclusive; . = not tested or not shown; ! = not confirmed by another sample; [ ] = another dose, or the depositor's remark. Unless noted, calls follow the shape of the dose curve; as a rule, active = well fitted curve in the direction sought with a large enough effect; inconclusive = small, poorly fitted or top-dose-only effect, or another doubt; inactive = no such curve, though single readings can be large; an effect the other way counts as inactive or inconclusive. % is scaled to controls: 0 for no effect and ±100 for the full control effect; potency is read from the fitted curve at half-maximal effect.
SMILES,RE007 growth inh,HCV inhibitor,Sm TGR block,MARV entry inh,FMDV antiviral,LASV entry inh
CCOc1ccc(CCNC(=O)c2ccc(CS(=O)Cc3ccc(Cl)cc3)o2)cc1 (stereo unspecified),-9%,?,28µM*!,.,?,-14%[46.1 µM]
CC(=O)c1c2c3c(cccc3n(C)c1=O)C(=O)c1ccccc1-2,-2%,3%,8.9µM*,.,-11%,.
CC12CCC(=O)N1C(C(=O)Nc1ccccc1N1CCCCC1)CS2 (stereo unspecified),4%,6%,-2%,-8%,11%,1%
C=CCNc1nc(C2(C)CC3(CC(C)(C)OC3=O)C(=O)O2)cs1 (stereo unspecified),-2%,-9%,50µM*,-12%,-21%,0%
Cc1cc(C)c(S(=O)(=O)N2CCN(C(=O)C3COc4ccccc4O3)CC2)c(C)c1 (stereo unspecified),5%,11µM*,-3%,.,-29%,.
O=C(NCc1ccccc1)c1nc(S(=O)(=O)Cc2ccccc2)ncc1Cl,-6%,-25%,8.9µM*,-7%[46.1 µM],32µM*,?
CC(=O)Oc1ccc(C(=O)Nc2cccc(C(=O)NC(C)(C)C)c2)cc1,6%,13µM*,2%,16%[46.1 µM],-6%,-11%
Cc1ccc2nc(N3CCN(c4ccccc4)CC3)c(C=O)c(=O)n2c1,15%,7%,45µM*,?,3%,?
CC(=O)N1CCSc2ccc(S(=O)(=O)NCCc3ccc(Cl)cc3)cc21,-1%,11µM*,12%,.,-9%,.
CCOC(=O)c1ccc(N2CSC3=C(C#N)C(c4cccs4)CC(=O)N3C2)cc1 (stereo unspecified),-18%,3%,0%,0%,-20%,.
CNC(=O)c1ccc(-c2cc3onc(-c4ccccc4)c3c(=O)n2C)cc1,19%,?,.,.,-5%,.
CCN1CCN(c2oc(/C=C/c3ccccc3OC)nc2C#N)CC1,.,.,2%,-1%[46.1 µM],9%,-19%[46.1 µM]
Fc1ccc(NC(=S)Nc2cccnc2)c(Cl)c1,23%,8%,18µM*,4%[46.1 µM],24%,17%
COc1ccc(/C=C/CN2CCCC(CCC(=O)NCc3ccc(F)c(F)c3)C2)cc1 (stereo unspecified),?,?,14%,7.9µM*,-28%,0%
Oc1ccc(Nc2nc(-c3ccc(Cl)cc3)nc3ccccc23)cc1,.,.,8%,?,7%,?
CCOc1cc(-c2ccccc2)nc(N)n1,-20%,-6%,7%,?,44%,17%
CCn1cc(C2=NCC(C)O2)c2ccccc21 (stereo unspecified),-3%,14µM*,2%,22%,-1%,-12%
COc1ccc(N2CCN(c3nc4ccc(C)cn4c(=O)c3C=O)CC2)cc1,34%,3%,-34%,.,-16%,.
Cc1ccccc1CNC(=O)CCS(=O)(=O)c1cc2c3c(c1)CCN3C(=O)CC2,.,.,9%,.,-21%,12%[46.1 µM]
CCOC(=O)c1cc(C)sc1/N=C/C1C(=O)CCCC1=O,?,26%,?,-12%,-12%,2%
C=CC(=O)N1C/C(=C/c2ccccc2)C(=O)/C(=C\c2ccccc2)C1,?,6.3µM*,.,2.8µM*,7.9µM*,?
Cc1ccc(-c2ccccc2)n1-c1ccc(C(=O)O)cc1,-28%,3%,50µM*,14%,-19%,27%
CC(=O)c1cc2ccc(O)cc2oc1=O,-7%,16%,1%,.,-16%,.
Cc1cn(CC(=O)NCc2ccccn2)c(=O)[nH]c1=O,23%,2%,.,.,-8%,.
CCN1C(=O)[C@H]2[C@@H](c3ccc(-c4ccccc4)cc3)N3CCCC[C@@]3(C(=O)OC)[C@H]2C1=O,1%,4%,?,.,?,.
CCc1nc2cccnc2n1-c1ccc(CC(=O)Nc2ccc(C)cc2)cc1,.,.,-12%,.,?,-21%[46.1 µM]
O=C(Nc1ccc(Br)cc1)c1cccc(N2C(=O)C3C4CCC(C4)C3C2=O)c1 (stereo unspecified),3%,25µM*,-2%,?,40µM*,?
C=CCn1cc(C(=O)c2cc(Br)ccc2O)cc(C#N)c1=O,-1%,-5%,-34%,-5%[46.1 µM],?,12%
